Source: PubChem BioAssay (NCATS)
Records with an inconclusive call do not appear. The source made the active and inactive calls. Unless noted, the call rests on the fitted dose curve; in most records, active means well fitted curve in the direction sought with a large enough effect; inconclusive means small, poorly fitted or top-dose-only effect, or another doubt; inactive means no such curve, though single readings can be large; an effect the other way counts as inactive or inconclusive.

Columns and labels:
[1] = qHTS for Inhibitors of the vitamin D receptor (VDR): Hit Validation using a Texas Red Assay (AID 602201); further: on the % scale 0 is the no-effect control and ±100 the full control effect
In short: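 Fluorescence polarization (Ex 595/Em 615 nm) of Texas Red (7 nM) with 1.5 uM VDR-LBD and LG19078 (final concentrations). Compounds were incubated for 2 hours at room temperature.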

[2] = target: Rap guanine nucleotide exchange factor 3 (Homo sapiens) (UniProt O95398); experiment: Confirmatory qHTS for antagonist of cAMP-regulated guanine nucleotide exchange factor 3 (EPAC1) (AID 1645880); further: nearly all actives have a fitted effect of over 55% in size; further: potency means the concentration at half of the fitted maximal effect
Rap guanine nucleotide exchange factor 3 (Homo sapiens), sequence (O95398 whole entry, looked up): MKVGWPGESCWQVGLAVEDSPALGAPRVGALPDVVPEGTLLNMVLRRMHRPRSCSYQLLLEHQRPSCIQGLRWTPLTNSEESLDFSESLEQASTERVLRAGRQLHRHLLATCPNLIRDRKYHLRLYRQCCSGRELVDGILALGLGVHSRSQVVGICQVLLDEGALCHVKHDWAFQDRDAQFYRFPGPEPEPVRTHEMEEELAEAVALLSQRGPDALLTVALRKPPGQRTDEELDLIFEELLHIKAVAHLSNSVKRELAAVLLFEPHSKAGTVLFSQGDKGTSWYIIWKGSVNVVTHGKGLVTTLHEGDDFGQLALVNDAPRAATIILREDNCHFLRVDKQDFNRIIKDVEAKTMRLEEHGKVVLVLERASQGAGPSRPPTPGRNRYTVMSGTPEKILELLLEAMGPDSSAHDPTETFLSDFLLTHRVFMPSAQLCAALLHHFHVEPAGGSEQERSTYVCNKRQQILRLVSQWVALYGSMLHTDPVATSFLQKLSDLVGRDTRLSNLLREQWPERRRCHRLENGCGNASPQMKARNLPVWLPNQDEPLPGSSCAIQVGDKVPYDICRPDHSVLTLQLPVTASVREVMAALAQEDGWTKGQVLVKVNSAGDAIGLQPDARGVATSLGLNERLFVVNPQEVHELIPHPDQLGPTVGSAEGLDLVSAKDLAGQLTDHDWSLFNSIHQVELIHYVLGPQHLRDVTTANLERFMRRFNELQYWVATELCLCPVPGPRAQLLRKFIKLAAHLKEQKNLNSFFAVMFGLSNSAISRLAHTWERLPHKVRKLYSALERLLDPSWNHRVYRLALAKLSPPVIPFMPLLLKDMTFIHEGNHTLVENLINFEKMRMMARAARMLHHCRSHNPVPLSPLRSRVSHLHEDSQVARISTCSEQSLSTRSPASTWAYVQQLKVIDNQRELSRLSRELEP
In short: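 Nucleotide exchange uses 100 nM EPAC1, 250 nM RAP1B-BODIPY-GDP and 50 uM GDP, with compounds in a concentration-titration series. After 5 min at room temperature, fluorescence (480 nm ex/540 nm em) is read every 5 min for 30 min. Data are normalized to control ATA and DMSO.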

[3] = target: Rap guanine nucleotide exchange factor 3 (Homo sapiens) (UniProt O95398); experiment: Confirmatory qHTS for agonist of cAMP-regulated guanine nucleotide exchange factor 3 (EPAC1) (AID 1645881); further: nearly all actives have a fitted effect of over 75% in size; further: potency means the concentration at half of the fitted maximal effect;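 on activation: EPAC1 catalysed release of BODIPY-GDP from Rap1B seen as fluorescence loss; 100% = effect of cAMP agonist control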
[4] = target: Rap guanine nucleotide exchange factor 4 (Homo sapiens) (UniProt Q8WZA2); experiment: Confirmatory qHTS for agonist of cAMP-regulated guanine nucleotide exchange factor 4 (EPAC2) (AID 1645884);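 further: nucleotide exchange releases bodipy-GDP from Rap1 and this lowers its fluorescence; nearly all actives have a fitted effect of over 65% in size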; further: potency means the concentration at half of the fitted maximal effect; on activation: on the % scale 0 is the no-effect control and ±100 the full control effect
Rap guanine nucleotide exchange factor 4 (Homo sapiens), sequence (Q8WZA2 whole entry, looked up): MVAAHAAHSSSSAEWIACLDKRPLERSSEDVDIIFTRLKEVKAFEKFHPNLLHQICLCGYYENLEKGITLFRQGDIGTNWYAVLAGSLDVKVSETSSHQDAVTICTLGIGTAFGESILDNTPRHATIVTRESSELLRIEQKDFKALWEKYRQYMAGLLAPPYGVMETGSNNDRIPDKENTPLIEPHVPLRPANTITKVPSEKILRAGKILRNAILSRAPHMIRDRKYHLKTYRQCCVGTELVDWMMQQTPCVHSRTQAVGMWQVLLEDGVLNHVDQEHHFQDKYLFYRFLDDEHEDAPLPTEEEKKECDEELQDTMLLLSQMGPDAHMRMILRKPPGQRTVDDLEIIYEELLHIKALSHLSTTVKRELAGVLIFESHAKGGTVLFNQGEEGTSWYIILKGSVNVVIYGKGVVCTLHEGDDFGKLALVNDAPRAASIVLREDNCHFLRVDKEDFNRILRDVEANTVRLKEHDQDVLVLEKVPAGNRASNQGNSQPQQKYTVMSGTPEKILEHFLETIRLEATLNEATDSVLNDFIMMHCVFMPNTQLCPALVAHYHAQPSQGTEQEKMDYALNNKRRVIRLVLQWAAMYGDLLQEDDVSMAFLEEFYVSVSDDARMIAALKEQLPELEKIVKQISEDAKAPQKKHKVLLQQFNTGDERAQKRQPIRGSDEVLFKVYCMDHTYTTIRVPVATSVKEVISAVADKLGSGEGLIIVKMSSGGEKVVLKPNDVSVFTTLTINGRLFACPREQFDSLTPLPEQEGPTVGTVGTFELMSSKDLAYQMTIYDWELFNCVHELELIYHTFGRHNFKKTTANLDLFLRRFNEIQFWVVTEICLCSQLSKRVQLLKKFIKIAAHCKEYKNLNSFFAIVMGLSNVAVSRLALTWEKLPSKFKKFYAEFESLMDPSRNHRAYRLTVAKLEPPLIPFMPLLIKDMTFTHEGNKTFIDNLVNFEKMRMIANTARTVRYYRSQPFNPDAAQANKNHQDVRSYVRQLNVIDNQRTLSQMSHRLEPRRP

[5] = target: Rap guanine nucleotide exchange factor 4 (Homo sapiens) (UniProt Q8WZA2); experiment: Confirmatory qHTS for antagonist of cAMP-regulated guanine nucleotide exchange factor 4 (EPAC2) (AID 1645885); further: nearly all actives have a fitted effect of over 25% in size; further: potency means the concentration at half of the fitted maximal effect; on activity change, negative = inhibition: on the % scale 0 is the no-effect control and ±100 the full control effect
[6] = target: Rap guanine nucleotide exchange factor 3 (Homo sapiens) (UniProt O95398); experiment: Counterscreen qHTS for antagonist of cAMP-regulated guanine nucleotide exchange factor 3 (EPAC1) (AID 1645888);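 further: fluorescence loss as bound BODIPY-GDP is released from Rap1B; % of control where 0% means no effect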
In short: (§1)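 Measured: fluorescence of BODIPY-GDP bound to Rap1B, which falls as exchange proceeds. Conditions include 50 uM competing GDP, 5 and 30 min reads, and a later cAMP challenge for antagonist detection.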

[7] = target: Rap guanine nucleotide exchange factor 3 (Homo sapiens) (UniProt O95398); experiment: Counterscreen qHTS for agonist of cAMP-regulated guanine nucleotide exchange factor 3 (EPAC1) (AID 1645889); further: nearly all actives have a fitted effect of over 40% in size; further: potency means the concentration at half of the fitted maximal effect; on activation: % of control where 0% means no effect
In short: as §1

[8] = target: Tumor susceptibility gene 101 protein (Homo sapiens) (UniProt Q99816); experiment: qHTS Assay for Iinhibitors of HIV-1 Budding by Blocking the Interaction of PTAP/TSG101: Hit Validation (AID 651600); further: potency means the concentration at half of the fitted maximal effect; nearly all actives have a fitted effect of over 70% in size
Tumor susceptibility gene 101 protein (Homo sapiens), sequence (Q99816 whole entry, looked up, the tested form may be a part): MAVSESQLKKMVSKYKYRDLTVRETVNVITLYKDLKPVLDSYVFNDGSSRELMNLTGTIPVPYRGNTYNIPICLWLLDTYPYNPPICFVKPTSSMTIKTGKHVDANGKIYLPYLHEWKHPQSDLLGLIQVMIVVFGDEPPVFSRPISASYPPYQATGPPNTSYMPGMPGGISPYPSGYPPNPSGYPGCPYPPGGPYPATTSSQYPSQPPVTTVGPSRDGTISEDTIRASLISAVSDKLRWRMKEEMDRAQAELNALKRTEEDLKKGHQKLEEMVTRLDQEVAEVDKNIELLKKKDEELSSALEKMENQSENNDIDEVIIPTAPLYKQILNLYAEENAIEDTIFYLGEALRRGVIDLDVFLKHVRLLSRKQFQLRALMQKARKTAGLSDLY
In short: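 Compounds are added to the Tsg101 binding domain (10 uM final) in pH 7.5 HEPES buffer. FITC-PTAP peptide follows at 50 nM final. After 20 min at r.t., polarized FITC emission is measured.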

[9] = target: Glucocorticoid receptor (Homo sapiens) (UniProt P04150); experiment: GR-GFP Redistribution (AID 450;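 active means compounds whose dose series gives a full or clear partial fitted curve of increased nuclear translocation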; further: potency means the concentration at half of the fitted maximal effect); conditions: U2OS GR-GFP nuclear translocation, laser cytometry, 2 h
Glucocorticoid receptor (Homo sapiens), sequence (P04150 whole entry, looked up, the tested form may be a part): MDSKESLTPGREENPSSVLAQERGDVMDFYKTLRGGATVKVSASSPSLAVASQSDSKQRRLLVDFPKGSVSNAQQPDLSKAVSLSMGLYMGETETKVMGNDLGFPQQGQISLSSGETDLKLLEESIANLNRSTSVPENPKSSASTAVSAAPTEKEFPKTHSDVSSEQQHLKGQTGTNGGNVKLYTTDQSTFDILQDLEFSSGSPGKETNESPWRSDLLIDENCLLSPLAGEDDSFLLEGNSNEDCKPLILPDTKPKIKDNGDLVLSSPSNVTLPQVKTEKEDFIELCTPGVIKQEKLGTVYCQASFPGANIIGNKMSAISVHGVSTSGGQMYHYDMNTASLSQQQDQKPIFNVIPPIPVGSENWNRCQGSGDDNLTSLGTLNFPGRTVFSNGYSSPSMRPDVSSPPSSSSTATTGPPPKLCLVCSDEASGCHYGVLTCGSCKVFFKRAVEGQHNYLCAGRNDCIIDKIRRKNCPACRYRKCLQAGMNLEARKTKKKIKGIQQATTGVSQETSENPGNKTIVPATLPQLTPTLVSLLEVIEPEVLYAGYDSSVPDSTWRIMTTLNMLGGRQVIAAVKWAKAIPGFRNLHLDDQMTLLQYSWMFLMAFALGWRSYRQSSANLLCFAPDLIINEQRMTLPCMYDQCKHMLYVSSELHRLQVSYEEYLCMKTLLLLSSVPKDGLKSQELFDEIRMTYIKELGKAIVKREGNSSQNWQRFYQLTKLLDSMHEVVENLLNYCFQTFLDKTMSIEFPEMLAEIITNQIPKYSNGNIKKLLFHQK

[10] = target: Glucocorticoid receptor (Homo sapiens) (UniProt P04150); experiment: GR-EFC Redistribution (AID 451; calls by dose curve; further: potency means the concentration at half of the fitted maximal effect); conditions: CHO-K1 GR-EFC translocation, beta-gal luminescence, 2 h
In short: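 CHO-K1 cells stably expressing nuclear-localized β-gal enzyme acceptor and GR fused C-terminally to the enzyme donor fragment; ligand-driven nuclear translocation restores β-gal by complementation. Compounds titrated up to 46 uM final, 2 h at 37 °C; luminescence read.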

[11] = target: Mitogen-activated protein kinase 10 (Mus musculus) (UniProt Q61831); experiment: JNK3 AlphaScreen Assay (AID 530; active means well fitted curve in either direction with a large enough effect, not every such curve was filed as active;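 further: kinase came from lysate of stimulated human HepG2 cells; signal reports phosphorylation of biotinylated GST-cJun 1-79 at Ser73 with 10 µM ATP; series mostly up to about 57 µM; on the % scale 0 is the no-effect control and ±100 the full control effect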)
In short: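 JNK3 came from HepG2 lysates pre-activated with IL-1beta and TNF-alpha and phosphorylated biotinylated GST-cJun (1-79) at 10 uM ATP, pH 7.6, room temperature. Compounds were titrated. AlphaScreen signal used anti-phospho-cJun (Ser73) antibody.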

[12] = target: Cytochrome P450 2C9 (Homo sapiens) (UniProt P11712); experiment: qHTS Assay for Inhibitors and Substrates of Cytochrome P450 2C9 (AID 883); further: potency means the concentration at half of the fitted maximal effect; nearly all actives have a fitted effect of over 60% in size
Cytochrome P450 2C9 (Homo sapiens), sequence (P11712 whole entry, looked up): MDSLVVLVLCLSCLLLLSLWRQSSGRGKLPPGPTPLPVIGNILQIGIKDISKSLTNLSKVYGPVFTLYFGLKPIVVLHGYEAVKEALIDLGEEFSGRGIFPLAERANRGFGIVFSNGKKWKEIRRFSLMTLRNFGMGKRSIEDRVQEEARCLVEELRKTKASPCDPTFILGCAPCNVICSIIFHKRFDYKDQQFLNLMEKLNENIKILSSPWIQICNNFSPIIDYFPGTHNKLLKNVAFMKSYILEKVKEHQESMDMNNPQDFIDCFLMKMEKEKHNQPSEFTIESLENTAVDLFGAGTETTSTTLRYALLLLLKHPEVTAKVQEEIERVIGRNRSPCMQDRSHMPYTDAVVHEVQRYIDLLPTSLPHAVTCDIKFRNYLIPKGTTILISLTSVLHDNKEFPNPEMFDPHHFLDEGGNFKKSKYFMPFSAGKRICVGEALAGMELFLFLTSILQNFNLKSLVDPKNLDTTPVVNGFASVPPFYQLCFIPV
In short: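 CYP2C9 deoxyluciferin hydroxylation, 37C, 60 min with NADPH regeneration; 10nM enzyme, 100uM Luciferin-H (KM). Glo detection reagent stopped reaction; luminescence normalized to sulphaphenazole (57uM) full inhibition.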

[13] = target: Cytochrome P450 3A4 (Homo sapiens) (UniProt P08684); experiment: qHTS Assay for Activators of Cytochrome P450 3A4 (AID 885); further: nearly all actives have a fitted effect of over 65% in size
Cytochrome P450 3A4 (Homo sapiens), sequence (P08684 whole entry, looked up): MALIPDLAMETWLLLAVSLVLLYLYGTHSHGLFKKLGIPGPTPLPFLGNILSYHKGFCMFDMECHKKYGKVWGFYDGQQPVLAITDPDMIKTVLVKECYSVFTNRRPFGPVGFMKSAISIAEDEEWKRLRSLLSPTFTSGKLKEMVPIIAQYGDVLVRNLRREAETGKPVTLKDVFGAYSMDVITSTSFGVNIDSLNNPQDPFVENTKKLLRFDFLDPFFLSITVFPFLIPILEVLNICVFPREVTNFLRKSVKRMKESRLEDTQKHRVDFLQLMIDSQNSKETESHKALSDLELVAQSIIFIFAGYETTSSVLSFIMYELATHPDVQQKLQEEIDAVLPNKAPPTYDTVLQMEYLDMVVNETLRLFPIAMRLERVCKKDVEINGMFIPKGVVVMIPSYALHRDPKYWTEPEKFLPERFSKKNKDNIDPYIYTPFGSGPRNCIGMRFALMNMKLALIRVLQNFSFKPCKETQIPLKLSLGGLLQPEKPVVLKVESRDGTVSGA
In short: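 Quantitative HTS format: compounds preincubated with 20nM human CYP3A4 and Luciferin-PPXE substrate at KM, reaction started by NADPH regeneration, stopped after 60 min, luciferase luminescence read 20 min later.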

[14] = target: DNA dC->dU-editing enzyme APOBEC-3G (Homo sapiens) (UniProt Q9HC16); experiment: qHTS for inhibitors of Vif-A3G interactions: Validation (AID 588379); further: 0% is about no effect
In short: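 HeLa cells stably expressing Vif and A3G-eYFP, 700 cells/well, incubated overnight at 37 deg C, then exposed to compound overnight at 37 deg C. Inhibition of Vif-mediated degradation read as increased yellow fluorescence (Ex 488/Em 500-530) by laser-scanning cytometry.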

[15] = target: Cytochrome P450 3A4 (Homo sapiens) (UniProt P08684); experiment: qHTS Assay for Inhibitors and Substrates of Cytochrome P450 3A4 (AID 884); further: potency means the concentration at half of the fitted maximal effect; nearly all actives have a fitted effect of over 50% in size
In short: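 20 nM human CYP3A4 with 25 uM Luciferin-PPXE (at KM) in 200 mM KPO4, preincubated 10 min with compound; NADPH regeneration started a 60 min RT reaction. Luciferin detected by luminescence, normalized to 57 uM ketoconazole as full inhibition.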

[16] = Confirmation and Secondary Assay for Modulators of Hemoglobin Beta Chain Splicing at IVS2 654 locus (AID 910);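 further: per-well total GFP intensity by laser scanning cytometry after 2-day treatment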;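 further: potency means the concentration at half of the fitted maximal effect; potency of activators that raise GFP signal by restoring correct splicing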
In short: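 HeLa cells stably carrying EGFP interrupted by mutant beta-globin IVS2-654 intron (CMV-driven) were treated with compound for 2 days at 37C; corrected splicing was scored as total peak GFP intensity per well (488 nm excitation, 500-520 nm emission).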

[17] = Confirmation and Secondary Assay for Modulators of Hemoglobin Beta Chain Splicing at IVS2 705 locus (AID 930);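 further: HeLa cells stably expressing the EGFP-705 splicing reporter; series mostly up to about 46 µM; % of control where 0% means no effect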
In short: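 Restored EGFP fluorescence after 2-day compound exposure reports splicing correction in IVS2-705 EGFP reporter HeLa cells; positive control was 500 nM splice-blocking PNA oligo. Signal measured as well total peak GFP intensity (488 nm excitation).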

[18] = target: Ubiquitin carboxyl-terminal hydrolase 1 (Homo sapiens) (UniProt O94782); experiment: Inhibitors of USP1/UAF1: Pilot qHTS (AID 504865); further: potency means the concentration at half of the fitted maximal effect; nearly all actives have a fitted effect of over 35% in size
Ubiquitin carboxyl-terminal hydrolase 1 (Homo sapiens), sequence (O94782 whole entry, looked up): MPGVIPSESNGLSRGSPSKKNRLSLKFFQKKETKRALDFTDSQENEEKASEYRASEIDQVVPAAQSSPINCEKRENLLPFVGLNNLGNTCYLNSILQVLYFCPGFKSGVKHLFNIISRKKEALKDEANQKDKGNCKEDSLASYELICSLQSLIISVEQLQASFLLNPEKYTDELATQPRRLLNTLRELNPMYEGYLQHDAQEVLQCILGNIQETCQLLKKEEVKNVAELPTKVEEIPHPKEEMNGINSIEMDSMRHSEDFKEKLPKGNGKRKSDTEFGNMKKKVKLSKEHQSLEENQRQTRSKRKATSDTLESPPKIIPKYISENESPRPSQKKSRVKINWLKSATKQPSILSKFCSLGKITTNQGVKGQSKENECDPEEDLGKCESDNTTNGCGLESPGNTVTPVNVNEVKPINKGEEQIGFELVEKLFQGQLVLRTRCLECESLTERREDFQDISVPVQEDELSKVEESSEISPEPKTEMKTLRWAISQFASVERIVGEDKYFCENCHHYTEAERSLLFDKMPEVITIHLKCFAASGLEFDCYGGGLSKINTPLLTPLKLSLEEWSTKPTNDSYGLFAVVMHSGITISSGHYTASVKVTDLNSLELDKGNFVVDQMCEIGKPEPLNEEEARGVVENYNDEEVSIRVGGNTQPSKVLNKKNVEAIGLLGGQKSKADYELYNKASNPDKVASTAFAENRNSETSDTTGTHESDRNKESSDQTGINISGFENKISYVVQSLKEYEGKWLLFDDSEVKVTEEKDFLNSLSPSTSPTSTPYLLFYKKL
In short: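 In 50mM HEPES pH 7.8 containing 0.5mM EDTA, 1mM TCEP, 0.1 mg/ml BSA and 0.01% Tween-20, 1nM USP1/UAF1 is exposed to compound for 15 min, then Ub-Rho (150nM final) is added and fluorescence is read over time.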

O=C1NC(=S)NC(=O)C1=Cc1cccn1-c1ccc(O)cc1
inactive: Potency [1] | Potency [3] | activation [4] 2.5% [at 17.1 µM, percent relative to cAMP agonist control] | activity change, negative = inhibition [5] -7.44% [at 12.7 µM]
active: Potency [2] 3.55 µM

Cc1ccc(N)c(C(=O)c2ccc(Br)cc2)c1
inactive: Potency [2] | Potency [3] | Potency [5] | outcome [6]

O=c1nc(/C=C/c2ccc(Cl)cc2Cl)cc(C(F)(F)F)[nH]1
active: Potency [2] 44.7 µM
inactive: Potency [3] | activation [4] -2.31% [at 17.1 µM, percent relative to cAMP agonist control] | activity change, negative = inhibition [5] -10% [at 12.7 µM] | activation [7] 4.81% [at 30.8 µM]

OC1/C(=C/c2ccc(C(F)(F)F)cc2)N2CCC1CC2 (stereo unspecified)
inactive: Potency [2] | Potency [3] | Potency [4] | Potency [5] | Potency [7]

CCOC(=O)[C@]12Cc3ccccc3[C@H]1N(Cc1ccccc1)C(=O)c1cc(OC)ccc12
inactive: Potency [2] | Potency [3] | activation [4] -5.98% [at 17.1 µM, percent relative to cAMP agonist control] | activity change, negative = inhibition [6] 2.15% [at 30.8 µM] | activation [7] 20.9% [at 30.8 µM]

COC(=O)C1=C(c2cc3ccccc3s2)C[C@@H]2CC[C@H]1N2C(=O)NC1CC1
inactive: Potency [2] | Potency [3] | Potency [4] | Potency [5] | Potency [7]

O=c1cc(C(F)(F)F)c2cc3c4c(c2o1)CCCN4CCC3
inactive: Potency [2]
active: Potency [8] 0.651 µM | Potency [3] 50.1 µM | Potency [4] 39.8 µM | Potency [5] 60.1 µM | Potency [7] 50.1 µM

CCCCC/C=C\C/C=C\C/C=C\C/C=C\CCCC(=O)Nc1ccc(O)cc1
active: Potency [12] 5.01 µM
inactive: Potency [9] > 46 µM | Potency [10] > 46 µM | outcome [11] | Potency [13] | outcome [14] | Potency [2] | Potency [3] | Potency [4] | Potency [5]

Cc1cc(C=C(C#N)C#N)ccc1N1CCCC1
inactive: Potency [2] | outcome [6]
active: Potency [3] 100 µM | Potency [4] 112 µM | Potency [7] 28.2 µM

CCCCCC1C(=O)O[C@H](C)[C@@H](NC(=O)c2cccc(NC=O)c2O)C(=O)OC(C)C1OC(=O)CC(C)C (stereo partly specified)
inactive: Potency [13] | Potency [16] | Potency [17] | Potency [2] | Potency [3] | Potency [4]
active: Potency [15] 7.94 µM

CC(C)CCn1c(=O)c(C(=O)Nc2ccccc2S(N)(=O)=O)c(O)c2ccccc21
active: Potency [2] 75.7 µM
inactive: Potency [3] | Potency [4] | outcome [6] | Potency [7]

CC[C@@]1(O)CC(O)c2c(cc3c(c2O)C(=O)c2c(O)ccc(O)c2C3=O)C1C(=O)OC (stereo partly specified)
active: Potency [15] 7.94 µM | Potency [16] 12.6 µM | Potency [18] 22.4 µM
inactive: Potency [13] | Potency [2] | Potency [3] | Potency [4] | Potency [5]

CC(=O)OC1CC2C(C)(C)C(=O)C=C[C@]2(C)C2CC[C@]3(C)C(=CC(=O)OC3c3ccoc3)[C@]12C (stereo partly specified)
inactive: Potency [13] | Potency [16] | Potency [17] | Potency [2] | Potency [3] | Potency [4]
active: Potency [15] 15.8 µM

O=C1NC(=O)N(Cc2ccc(F)cc2)C(=O)/C1=C\c1ccc([N+](=O)[O-])s1
active: Potency [2] 12 µM | Potency [7] 22.4 µM
inactive: Potency [3] | Potency [4] | Potency [5]

Cn1cc(C=C2C(=O)NC(=O)NC2=O)c2ccccc21
active: Potency [3] 79.4 µM | Potency [4] 63.1 µM | Potency [5] 75.7 µM
inactive: Potency [2] | Potency [7]

O=C(c1ccco1)c1cn(Cc2ccccc2)c2ccccc12
inactive: Potency [2] | Potency [3] | Potency [4] | outcome [6] | Potency [7]

COC1C(OC(=O)c2ccc(C)[nH]2)C(O)C(Oc2ccc3c(O)c(NC(=O)c4ccc(O)c(CC=C(C)C)c4)c(=O)oc3c2Cl)OC1(C)C (stereo unspecified)
active: Potency [2] 30.1 µM
inactive: Potency [3] | Potency [4] | Potency [7]

O=[N+]([O-])c1ccc(NCc2ccccc2)c2nonc12
active: Potency [8] 1.03 µM | Potency [3] 8.91 µM | Potency [4] 100 µM | Potency [7] 22.4 µM
inactive: Potency [2] | Potency [5]

CCCCNC(=O)c1c(N)n(CCCOC)c2nc3ccccc3nc12
inactive: Potency [3] | Potency [4] | outcome [6]
active: Potency [2] 84.9 µM

Oc1c(Cl)cccc1Cc1cc(Cl)cc(Cl)c1O
inactive: Potency [3] | Potency [4] | Potency [5] | Potency [7]
active: Potency [2] 19 µM
